PubChem BioAssay AID1645838 (ICCB-Longwood Screening Facility, Harvard Medical School, 2021)
Several values for one entry are separate records, joined by “and”; a condition that tells them apart may be missing. Identical values can stand only once. The whole screen tested about 2,000 compounds, of which about 100 (5%) were called active. Rule as the data show it: active = z-score above about 2; inactive = the rest. The full list was thinned out, with actives kept by preference. The source holds several records for some structures; these can differ, active in one and inactive in another. Positions of bridges follow the written chain, without caps; N, C: chain ends. Non-standard residues stand in square brackets, D forms with d. Residues, ends and D or L forms follow the SMILES beside them. hArg = N=C(N)NCCCC[CH](N)C(=O)O; Mpa = O=C(O)CCS

Assay: modulators of mitochondrial supercomplex assembly, cell-based, luminescence, Hoechst nuclei count (AID 1645838);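 also: control cybrid cells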;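 as to z-score: higher means more mitochondrial supercomplex formation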
Conditions: Cells, luminescence/Hoechst cell count ratio, supercomplex reporter; for z-score: stronger effect = higher value; for cell count: measured here: cell number, Hoechst nuclei count
[1] = library stock concentration (final well concentration not given) 80 uM
[2] = library stock concentration (final well concentration not given) 400 uM
[3] = library stock concentration (final well concentration not given) 2 mM
[4] = library stock concentration (final well concentration not given) 10 mM
[5] = library stock concentration (final well concentration not given) 46 uM
[6] = library stock concentration (final well concentration not given) 278 uM
[7] = library stock concentration (final well concentration not given) 1.67 mM

Compound: Cc1cc(C)c(/C=C2\C(=O)Nc3ccccc32)[nH]1
- z-score: -0.647 (inactive)
- cell count: 5700

Compound: COc1cc(=C2C=c3ccccc3=N2)[nH]c1=Cc1[nH]c(C)cc1C
- z-score [1]: 0.065 (inactive)
- z-score [2]: 2.07 (active)
- z-score [3]: 3.14 (active)
- z-score [4]: 1.08 (inactive)
- cell count [1]: 5750
- cell count [2]: 1640
- cell count [3]: 1600
- cell count [4]: 1560

Compound: CCCC(NC(C)C(=O)N1C(C(=O)O)C[C@H]2CCCC[C@@H]21)C(=O)OCC (stereo partly specified)
- z-score [1]: -0.394 (inactive)
- z-score [2]: 0.104 (inactive)
- z-score [3]: -0.276 (inactive)
- z-score [4]: -0.453 (inactive)
- cell count [1]: 5070
- cell count [2]: 4880
- cell count [3]: 5080
- cell count [4]: 5340

Compound: CCCCCCCCC#CCC#CCC#CCCCC(=O)O
- z-score: 0.153 (inactive)
- cell count: 5310

Compound: CCCCC1C(=O)CC[C@H]2[C@@H]1CC(=O)[C@@H]2CCCCCCC(=O)O (stereo partly specified)
- z-score: -0.162 (inactive)
- cell count: 5440

Compound: CC/C=C\C/C=C\C/C=C\CCCCCCCC(=O)OCC
- z-score: -0.911 (inactive)
- cell count: 5260

Compound: O=C(NC1CCN(CC(F)(F)F)CC1)c1ccc(-c2cccc(F)c2)nc1
- z-score [5]: -0.25 (inactive)
- z-score [6]: 0.0438 (inactive)
- z-score [7]: -0.291 (inactive)
- z-score [4]: -0.236 (inactive)
- cell count [5]: 6960
- cell count [6]: 6520
- cell count [7]: 7210
- cell count [4]: 7340

Compound: NC(=O)Nc1sc(-c2ccc(F)cc2)cc1C(N)=O
- outcome (library stock 10 mM): inactive; censored for cell count
- z-score [5]: -0.164 (inactive)
- z-score [6]: 0.156 (inactive)
- z-score [7]: 1.6 (inactive)
- cell count [5]: 6530
- cell count [6]: 6190
- cell count [7]: 4790

Compound: NC(=O)Nc1cc(-c2cccc(F)c2)sc1C(=O)NC1CCCNC1 (stereo unspecified)
- outcome (library stock 400 µM): inactive; censored for cell count
- outcome (library stock 2 mM): inactive; censored for cell count
- outcome (library stock 10 mM): inactive; censored for cell count
- z-score [1]: 0.798 (inactive) and 2.01 (active)
- z-score [2]: 2.61 (active)
- cell count [1]: 3580 and 3980
- cell count [2]: 1750

Compound: Cc1ccc(NC(=O)c2ccc(CN3CCC(N(C)C)C3)c(C(F)(F)F)c2)cc1Nc1nccc(-c2cncnc2)n1 (stereo unspecified)
- z-score [1]: 0.0204 (inactive)
- z-score [2]: 0.323 (inactive)
- z-score [3]: 1.69 (inactive)
- z-score [4]: 4.49 (active)
- cell count [1]: 5990
- cell count [2]: 5640
- cell count [3]: 4410
- cell count [4]: 2490

Compound: Cc1cn(-c2cc(NC(=O)c3ccc(C)c(Nc4nccc(-c5cccnc5)n4)c3)cc(C(F)(F)F)c2)cn1
- z-score [1]: -0.15 (inactive)
- z-score [2]: -0.0425 (inactive)
- z-score [3]: 0.192 (inactive)
- z-score [4]: 1.64 (inactive)
- cell count [1]: 5660
- cell count [2]: 5720
- cell count [3]: 5660
- cell count [4]: 3260

Compound: Cc1ccc(NC(=O)c2ccc(CN3CCN(C)CC3)cc2)cc1Nc1nccc(-c2cccnc2)n1
- z-score [1]: -0.201 (inactive)
- z-score [2]: -0.672 (inactive)
- z-score [3]: -0.269 (inactive)
- z-score [4]: -0.486 (inactive)
- cell count [1]: 4460
- cell count [2]: 4540
- cell count [3]: 4320
- cell count [4]: 4680

Compound: O=C(O)CCC/C=C\C[C@@H]1[C@@H](/C=C/[C@@H](O)C2CCCCC2)[C@H](O)C[C@@H]1O
- z-score: -0.293 (inactive)
- cell count: 5180

Compound: O=C1C[C@@H]2[C@@H](/C=C/[C@@H](O)COc3cccc(C(F)(F)F)c3)[C@H](O)C[C@@H]2O1
- z-score: 0.782 (inactive)
- cell count: 5240

Compound: COc1cc(N2CCC(N3CCN(C)CC3)CC2)ccc1Nc1ncc(Cl)c(Nc2ccccc2S(=O)(=O)C(C)C)n1
- outcome (library stock 10 mM): inactive; censored for cell count
- z-score [1]: 0.0842 (inactive)
- z-score [2]: 0.241 (inactive)
- z-score [3]: 1.15 (inactive)
- cell count [1]: 4260
- cell count [2]: 4220
- cell count [3]: 3560

Compound: CNC(=O)c1ccccc1Nc1nc(Nc2ccc(N3CCOCC3)cc2OC)ncc1Cl
- outcome (library stock 2 mM): inactive; censored for cell count
- outcome (library stock 10 mM): inactive; censored for cell count
- z-score [1]: -0.243 (inactive)
- z-score [2]: -0.00453 (inactive)
- cell count [1]: 6320
- cell count [2]: 5260

Compound: COc1cc(N2CCOCC2)ccc1Nc1ncc(F)c(Nc2ccccc2NS(C)(=O)=O)n1
- z-score [1]: -0.351 (inactive)
- z-score [2]: -0.312 (inactive)
- z-score [3]: 0.0927 (inactive)
- z-score [4]: 3.16 (active)
- cell count [1]: 5830
- cell count [2]: 5470
- cell count [3]: 5120
- cell count [4]: 1690

Compound: CCC(O)/C=C/C=O (stereo unspecified)
- z-score: 0.341 (inactive)
- cell count: 4950

Compound: O=C1C(=Cc2cn(-c3ccccc3)nc2-c2ccc(OCc3ccc(Cl)cc3)cc2)SC(=S)N1CCS(=O)(=O)O
- z-score [1]: 0.0314 (inactive)
- z-score [2]: 0.372 (inactive)
- z-score [3]: -0.323 (inactive)
- z-score [4]: -0.219 (inactive)
- cell count [1]: 5380
- cell count [2]: 4640
- cell count [3]: 5180
- cell count [4]: 4960

Compound: c1ccc(Nc2nc3c(s2)CCCc2[nH]ncc2-3)nc1
- z-score [5]: -0.0827 (inactive)
- z-score [6]: -0.00166 (inactive)
- z-score [7]: -0.105 (inactive)
- z-score [4]: 0.335 (inactive)
- cell count [5]: 6250
- cell count [6]: 5830
- cell count [7]: 6080
- cell count [4]: 5550

Compound: CC(C)C1C(=O)NC(CCCN=C(N)N)C(=O)NCC(=O)NC(CC(=O)O)C(=O)NC(Cc2ccccc2)C(=O)N1C (stereo unspecified)
- z-score [1]: 0.68 (inactive)
- z-score [2]: 0.227 (inactive)
- z-score [3]: 0.518 (inactive)
- z-score [4]: 5.23 (active)
- cell count [1]: 5020
- cell count [2]: 5060
- cell count [3]: 4260
- cell count [4]: 1780

Compound: NC(=O)C1CSSCCC(=O)NC(CCCCN=C(N)N)C(=O)NCC(=O)NC(CC(=O)O)C(=O)NC(Cc2c[nH]c3ccccc23)C(=O)N2CCCC2C(=O)N1 (stereo unspecified) ([Mpa][hArg]GDWPC-NH2; disulfide 1-7; configuration not given here)
- z-score [5]: -0.201 (inactive)
- z-score [6]: -0.18 (inactive)
- z-score [7]: -0.38 (inactive)
- z-score [4]: -0.0485 (inactive)
- cell count [5]: 5770
- cell count [6]: 5930
- cell count [7]: 6620
- cell count [4]: 5820

Compound: CCCCC[C@H](O)/C=C/[C@@H]1[C@@H](C/C=C\CCCCOC)[C@@H](O)C[C@H]1O
- z-score: -0.514 (inactive)
- cell count: 5540

Compound: CCCCC[C@@H](O)[C@H]1C(=O)O[C@H](C)[C@@H](O)/C=C/C=C/C=C/C=C/C=C(\C)[C@@H](O)C[C@H](O)C[C@H](O)C[C@H](O)C[C@H](O)C[C@H](O)C[C@@H]1O
- z-score: 0.375 (inactive)
- cell count: 5780

Compound: Cc1cc(-c2ccccc2)nc2cc(C(=O)Nc3cccc(O)c3)nn12
- z-score [1]: 0.0171 (inactive)
- z-score [2]: 0.0308 (inactive)
- z-score [3]: -0.473 (inactive)
- z-score [4]: -0.672 (inactive)
- cell count [1]: 5500
- cell count [2]: 5070
- cell count [3]: 5150
- cell count [4]: 5110
